Here are results for 40 compounds from PubChem BioAssay (NCATS).

Results filed as inconclusive are left out. Entries that show only a call come without a potency. Active and inactive are the calls of the source. Calls come from the whole dose curve; as a rule, active = well fitted cell-killing curve with a large enough effect; inconclusive = small, poorly fitted or top-dose-only effect; inactive = flat fitted curve, though single readings scatter.
Potency is the fitted concentration of half-maximal effect.

A short description of this experiment: Cell Viability - Mesenchymal (AID 546).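 Note: cells exposed to compound for 40 hours before reading.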 To be noted: mesenchymal cells viability, qHTS; activity change, negative = cytotoxicity: at 91.7 µM (top of the series). An excerpt:
NIH Chemical Genomics Center [NCGC]
NIH Molecular Libraries Screening Centers Network [MLSCN]
National Institutes of Environmental Health Sciences [NIEHS]
National Toxicology Program [NTP]
We have developed a 1536-well cell-based assay for quantitative high throughput screening (qHTS) against a number of cell lines to determine in vitro cytotoxicity of small molecules. This particular assay uses the kidney mesenchymal cell line which is derived from normal human renal glomeruli.
NCGC Assay Protocol Summary:
The CellTiter-Glo luminescent cell viability assay (Promega) is a homogeneous method to measure the number of viable cells in culture. The end point readout of this assay is based on quantitation of intracellular ATP, an indicator of metabolic activity, using the luciferase reaction. Luciferase catalyzes the oxidation of beetle Luciferin to oxyluciferin and light in the presence of ATP. The luminescent signal is proportional to amount of ATP present.
Using the CellTiter-Glo luminescent cell viability assay, the amount of cellular ATP was measured in the kidney mesenchymal cell line with complete culture medium following compound treatment for 40 hours. The assay was performed in opaque white Kalypsys 1536-well plates. In the screen, tamoxifen and doxorubicin were used as positive controls. Library compounds were measured for their ability to cause acute toxicity in the cell line, as reflected by a decrease in intracellular ATP levels, in a concentration-dependent manner. […] AC50 values were determined from concentration-response data modeled with the standard Hill equation.
qHTS protocol for CellTiter Glo kidney mesenchymal cells cellular assay
[Step] [Parameter] [Value] [Description]
1. Reagent; 5 uL; 1000 kidney mesenchymal cells/well
2. Time; 5 hr; 37 °C incubation
4. Controls; 23 nL; Tamoxifen 0.34 uM to 100 uM & Doxorubicin 0.02 nM to 100 uM
5. Time; 40 hr; 37 °C incubation
6. Reagent; 5 uL; CellTiter Glo reagent
7. Time; 20 min; Room Temperature
8. Detection; Luminescence; Viewlux plate reader
Keywords: cell viability, cytotoxicity, Kidney mesenchymal cell line, luminescence, NTPHTS, NTPHTS_NCGC, NIEHS, EPA, DSSTox, MLSMR, MLSCN, NIH Roadmap, qHTS, NCGC
On the technique in general: qHTS replaces the single test concentration by a dilution series.
Consider `C=Cc1cccc(C)c1`, for which the Potency result is “inactive”.
The value for `Cc1ccc(C(=O)O)cc1[N+](=O)[O-]` was “inactive”.
The value for `CC1=C(/C=C/C(C)=C/C=C/C(C)=C/C=O)C(C)(C)CCC1` was 31.6 µM (active); that for `C=CC1CO1` (stereo not given) was “inactive”; that for `c1ccc(SCCSc2ccccc2)cc1` was “inactive”.
The result for `c1ccc2ncccc2c1` reads “inactive”.
With `O=[N+]([O-])c1cccc(I)c1`, the Potency entry is “inactive”.
The result for `Brc1cc(Br)c(Oc2cc(Br)c(Br)cc2Br)cc1Br` reads “inactive”.
The value for `CC(C)S` was “inactive”; that for `Cc1cccnc1` was “inactive”.
The value for `OCC(CBr)(CBr)CBr` was “inactive”; that for `C=CC(=O)CC` was “inactive”.
On to `O=c1[nH]ncc2ccccc12`, for which the Potency result was “inactive”.
The result for `CC(=O)OC1CC(C)OC(C)O1` (stereo not given) reads “inactive”; that for `CCCCCCc1ccc(-c2ccc(C#N)cc2)cc1`, “inactive”.
On to `Clc1nc2ccccc2nc1Cl`, for which the Potency result is “inactive”.
For the compound `O=[N+]([O-])c1cc(Cl)c(Cl)c(Cl)c1Cl`, the Potency entry was “inactive”.
On to `C=C(C#N)C(=O)OCC`, for which the Potency result is “inactive”.
The value for `Oc1cc(Cl)cc(Cl)c1Cl` was “inactive”; that for `CC(C)(C)C(=O)C1C(=O)c2ccccc2C1=O` was “inactive”; that for `CCCCCCCCC1CO1` (stereo not given) was “inactive”.
The result for `Cc1c(N)cccc1Cl` reads “inactive”; that for `NC(=O)c1ccc([N+](=O)[O-])cc1`, “inactive”; that for `S=C(NC1CCCCC1)NC1CCCCC1`, “inactive”.
The value for `Cc1ccc(O)c(N)c1` was “inactive”.
Regarding `c1ccc(CSCc2ccccc2)cc1`, the Potency result was “inactive”.
Consider `OCC(CO)(CBr)CBr`, for which the Potency entry is “inactive”.
Take `CCOc1ccc2nc(N)sc2c1`: the Potency result was “inactive”.
With `Cc1cc(=O)oc2cc(O)cc(O)c12`, the Potency entry was “inactive”.
The value for `Cc1ccc2ccc3cccc4ccc1c2c34` was “inactive”.
The result for `Cc1ccc(N)cc1[N+](=O)[O-]` reads “inactive”; that for `CC(=O)OC(C(=O)c1ccccc1)c1ccccc1` (stereo not given), “inactive”; that for `O=C(O)/C=C/c1ccc(/C=C/C(=O)O)cc1`, “inactive”.
Consider `C=CC(C)(O)CCCC(C)CCCC(C)CCCC(C)C` (stereo not given), for which the Potency result was “inactive”.
The result for `O=[N+]([O-])c1ccc(F)cc1F` reads “inactive”; that for `O=C(OCc1ccccc1)c1ccccc1O`, “inactive”; that for `NC(=O)Nc1nc2ccccc2[nH]1`, “inactive”.
The value for `CCc1ccc(C(c2ccc(CC)cc2)C(Cl)Cl)cc1` was “inactive”.
The result for `C/C(Cl)=C/CCl` reads “inactive”; that for `Nc1cc(C(=O)O)c(O)c(S(=O)(=O)O)c1`, “inactive”.
